High-throughput results: PubChem, National Center for Advancing Translational Sciences (NCATS)
LDHA block – LDHA (human) enzyme inhibition. purified LDHA, NADH/diaphorase-resazurin fluorescence; stronger effect = lower value. activity change, % (values are at about 110 or 230 µM). hit rate 0.15% among 480,000; in the data active means activity change below about -30%; inconclusive means mostly about -25% to -30%;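 further: plate controls were DMSO wells for no effect and wells without enzyme for full effect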
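Human LDH5 (2 nM) was incubated with 0.06 mM NADH and 0.2 mM pyruvate for 5 min at room temperature in Tris pH 7.4. Remaining NADH was coupled through diaphorase/resazurin, and resorufin fluorescence was read at 0 and 20 min.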
HEK293 tox – cytotoxicity counter-screen for GLP-1 receptor inverse agonists | AID 624418 | hit rate 0.13% among 410,000 | Potency, µM (series often up to 38.3 µM), without a hit: at the highest dose activity change, negative = inhibition, hits mostly inhibitors | HEK293 cAMP-luciferase reporter cells, luminescence, 24 h;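 further: loss of luciferase light is scored as toxicity; potency means the concentration at half of the fitted maximal effect; on the % scale 0 is the no-effect control and ±100 the full control effect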
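To flag toxic compounds, the library was rerun on cells for 24 hr at 37 deg C and 5% CO2. Viability-linked luminescence was captured 12 min after adding luciferase detection reagent.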
ClpP mod – qHTS Assay for Activators of ClpP; hit rate 1.9% among 340,000; purified B. subtilis ClpP, FRET peptide cleavage, 20 min; Potency, µM (highest dose often 57.5 µM), without a hit: at the highest dose activity change, negative = active; active means well fitted falling curve with a large enough effect; inconclusive means small, poorly fitted or top-dose-only effect; inactive means no such curve, though single readings can be large or run the other way; further: potency means the concentration at half of the fitted maximal effect; the source files actives as falling curves though it sought activators and does not explain the sign; nearly all actives have a fitted effect of over 65% in size
Target sequence (P80244 whole entry, looked up): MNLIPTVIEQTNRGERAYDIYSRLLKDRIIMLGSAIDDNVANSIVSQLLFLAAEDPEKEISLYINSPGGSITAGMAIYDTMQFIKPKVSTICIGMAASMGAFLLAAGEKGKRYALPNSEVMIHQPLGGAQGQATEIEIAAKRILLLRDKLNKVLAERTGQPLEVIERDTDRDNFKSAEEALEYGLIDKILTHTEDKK
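FRET quenching reversal measured ClpP activation: 10 microg/mL B. subtilis ClpP at pH 8 with the FRET-FV decapeptide, read at 430 nm after 320 nm excitation. The 20-min minus 0-min signal was scaled between DMSO/no-enzyme wells and ADEP (5.8 microM final).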
p53 reactivation – mutant p53 re-activation in reporter cells; H1299 p53-A138V BP100-luciferase reporter, luminescence, 24 h; Potency, µM (titrated, usually from 92.2 µM), for inactives: at the top dose activity change, positive = activation, actives largely listed as activators; hit rate 0.063% among 320,000; AID 504706; further: potency means the concentration at half of the fitted maximal effect; % of control where 0% means no effect; nearly all actives have a fitted effect of over 45% in size
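H1299 (p53-null), stable ts p53-A138V + BP100-Luc; 1000 cells/well, Opti-MEM/10% FBS; cpd 4 pt, 1:5; 24 h, 37 deg C, 5% CO2; detection reagent 10 min RT; luminescence.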
GLP-1R inv ag – inverse agonists of human GLP-1 receptor; Potency, µM (titrated, usually from 38.3 µM), inactives show at the highest dose activity change, negative = inhibition, actives largely listed as inhibitors; HEK293 GLP-1R CRE-luciferase, luminescence, 24 h; GLP-1R form is constitutively active; P43220; hit rate 1.6% among 410,000; further: potency means the concentration at half of the fitted maximal effect; on the % scale 0 is the no-effect control and ±100 the full control effect; nearly all actives have a fitted effect of over 55% in size
Target sequence (P43220 whole entry, looked up): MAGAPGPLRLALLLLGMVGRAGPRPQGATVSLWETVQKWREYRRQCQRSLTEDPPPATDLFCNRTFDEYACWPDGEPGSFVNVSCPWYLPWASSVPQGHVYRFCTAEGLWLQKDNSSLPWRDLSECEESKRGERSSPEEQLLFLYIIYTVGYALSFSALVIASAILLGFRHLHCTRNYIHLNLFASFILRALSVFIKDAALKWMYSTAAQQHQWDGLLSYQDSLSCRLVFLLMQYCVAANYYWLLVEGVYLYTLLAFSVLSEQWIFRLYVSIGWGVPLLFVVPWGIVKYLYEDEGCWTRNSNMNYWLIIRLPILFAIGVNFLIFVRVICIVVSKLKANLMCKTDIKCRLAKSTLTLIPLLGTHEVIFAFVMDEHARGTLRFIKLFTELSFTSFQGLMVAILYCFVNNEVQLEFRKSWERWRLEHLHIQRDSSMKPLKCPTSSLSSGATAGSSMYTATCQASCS
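Constitutively active GLP-1R drives a cAMP-responsive luciferase in stably transfected HEK293 cells; test compounds are added after overnight (12 h) attachment and left 24 hr, and signal loss in luminescence marks inhibition.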
GLP-1R agonist – activates the human GLP-1 receptor; HEK293 GLP-1R CRE-luciferase, luminescence, 4-6 h; cells express a hypersensitive GLP-1R form; Potency, µM (titrated, usually from 45.6 µM), for inactives: top-dose activation, most hits filed as activators; hit rate 0.007% among 380,000; P43220; further: potency means the concentration at half of the fitted maximal effect; % of control where 0% means no effect
An asterisk follows results filed as active; ? = inconclusive; nt = no result shown; ! = not active in a repeat; [ ] = remark or other dose. In the library only some 2.9% were active in any assay of this set; here they are far more common. Unless noted, the call rests on the fitted dose curve; in most records, active means well fitted curve in the direction sought with a large enough effect; inconclusive means small, poorly fitted or top-dose-only effect, or another doubt; inactive means no such curve, though single readings can be large; an effect the other way counts as inactive or inconclusive.

SMILES	LDHA block	HEK293 tox	ClpP mod	p53 reactivation	GLP-1R inv ag	GLP-1R agonist
COc1ccc(OC)c(S(=O)(=O)N2Cc3ccccc3CC2C(=O)Nc2ccc(Cl)cc2)c1 (configuration not stated)	-6.2	1.6%	-10.9%	nt	?	nt
C=C(C)COc1ccc(-c2[nH]ncc2-c2ccccc2)c(O)c1	1.3	-30.3%	-12.2%	5.9%	?	-9.0%
Cc1nn(Cc2ccccc2)c(C)c1N	6.7	13.9%	28.2µM*	-4.8%	9.3%	-1.2%
CCOC(=O)CNC(=O)CSc1nc2nc(C)c(Br)cc2[nH]1	2.5	12.2%	-0.9%	?	24.5%	1.3%
CCCCCCCCN1C(=O)[C@H](CC(=O)NCCCCc2ccccc2)C[C@@]2(C(=O)OCC)CCCC=C12	1.0	-2.9%	-3.8%	nt	7.08µM*	0.2%
CC(=O)N/N=c1\sc2ccccc2n1C	-10.3	5.9%	nt	-3.0%	6.4%	4.8%
CN(C)c1ccc(C(C[N+](=O)[O-])c2c(N)n(C)c(=O)n(C)c2=O)c(F)c1C#N (configuration not stated)	-2.5	?	114.7%	-12.4%	?	-12.0%
O=C(Nc1ccc(Cl)c(Cl)c1)Nc1nccs1	-7.6	3.6%	-0.8%	?	3.16µM*	-5.1%
Cc1ccc(NC(=O)c2ccccc2F)nc1	-6.0	-10.9%	15.8µM*	15.3%	-2.9%	-11.1%
c1ccc(CC2CCN(c3nc4ccccc4n4nnnc34)CC2)cc1	-7.0	48.8%	15.8µM*	?	?	0.2%
C(=C\c1ccccc1)/CSc1nnc(-c2ccccn2)n1Cc1ccco1	-2.4	?	0.5%	-9.0%	3.98µM*	15.3%
COCCN(Cc1ccccc1)C(=O)c1cccc(S(=O)(=O)N2CCN(Cc3ccccc3)CC2)c1	-0.6	2.3%	-5.8%	nt	14.1µM*	4.3%
O=C(Cn1c(=O)n(Cc2nc(-c3ccccc3)no2)c(=O)c2cc3c(cc21)OCO3)Nc1ccccc1	-4.1	2.6%	17.8µM*	nt	4.9%	nt
Cc1ccc(C2CC(c3cccs3)=NN2C(=O)CSc2nc3ccccc3o2)cc1 (configuration not stated)	-6.2	72.7%	14.1µM*	5.9%	?	-3.2%
COc1cc(C=NNc2ccccc2)ccc1OC(=O)c1ccccc1	3.1	-26.1%	-2.7%	nt	1µM*	-6.0%
Clc1ccccc1-c1nc(Nc2ccccc2)nc2ccc(Br)cc12	-12.6	42.1%	2.6%	nt	10µM*	nt
CCOC(=O)CN1C(=O)C(=O)N(Cc2c(Cl)cccc2Cl)C1=O	-8.2	2.9%	nt	0.5%	2.6%	-0.6%
CC(C)(C)C(=O)Nc1ccc2oc(-c3cc(F)c(F)cc3Cl)nc2c1	-3.4	-24.3%	31.6µM*	?	?	25.6%
N#Cc1c(N2CCN(C(=O)c3ccccc3)CC2)nc(-c2ccccc2)c2c1CCCC2	-3.0	-34.6%	28.2µM*	6.4%	?	-2.8%
COc1ccc(Cl)cc1NC(=O)CSc1nccn1Cc1ccco1	2.5	-3.2%	0.7%	nt	-25.6%	nt
COc1ccc(C2=NN(c3nc(C(=O)O)cs3)C(O)(C(F)(F)F)C2)c(OC)c1 (configuration not stated)	-63.5*	-8.3%	nt	5.9%	44.1%	8.5%
Cc1cc(=O)oc2cc(OCC(=O)OCC(=O)NC(C)C)ccc12	-0.3	0.7%	-29.7%	-0.9%	15.5%	1.1%
Cc1cc(C(=O)COC(=O)c2cccs2)c(C)n1Cc1ccco1	-33.3*	nt	nt	nt	nt	nt
COc1ccc(N2C(=O)c3ccccc3NC2c2ccc(OC)c(COc3ccccn3)c2)cc1 (configuration not stated)	-2.6	-4.7%[1.53 µM]	25.1µM*!	?	3.8%	5.5%
Cc1ccc2c(c1)C(C)CC(C)(C)N2C(=O)NC1CCCCC1 (configuration not stated)	4.3	-0.5%	1.6%	?	20.0%	-5.2%
SMILES	LDHA block	HEK293 tox	ClpP mod	p53 reactivation	GLP-1R inv ag	GLP-1R agonist
COc1cc(OC)c2c(OC)cccc2n1	1.1	0.5%	17.8µM*	13.6%	19.1%	0.4%
CCN(CC)CCCNC(=O)c1cc2c(-c3ccc(Cl)cc3)nn(C)c2s1	6.0	?	4.3%	-0.3%	3.55µM*	-7.0%
CC1=CCC2C(=O)N(c3ccc(Br)cc3C)C(=O)C2C1 (configuration not stated)	0.3	-2.0%	0.1%	-1.2%	?	4.2%
CCOC(=O)c1sc(NC(=O)C(C)C)c(C#N)c1C	-5.1	-5.1%	nt	-0.7%	8.6%	-0.8%
O=C(NCc1ccc(-n2cccn2)nc1)c1cccc(NC(=O)c2ccco2)c1	4.5	nt	nt	nt	nt	nt
CCOc1ccccc1NC(=O)CCN(c1ccc(C)cc1)S(=O)(=O)c1ccccc1	0.3	12.1%	1.4%	-2.5%	11.2µM*	5.4%
CC(C)=C1C2CCC1C1C(=O)N(NC(=O)COc3ccc(C(C)(C)C)cc3)C(=O)C21 (configuration not stated)	0.0	4.7%	1.1%	9.9%	7.08µM*	-4.6%
CCC(C)n1c(SCC(=O)Nc2cc(C(C)(C)C)nn2-c2ccccc2)nc2ccccc2c1=O (configuration not stated)	-0.8	0.0%	-0.4%	11.7%	11.2µM*	11.8%
CCCCNC(=O)Cc1c(O)c2ccccc2[nH]c1=O	-3.5	6.7%	20µM*	0.6%	3.0%	-12.4%
C[C@@H](CSc1ccc(Br)cc1)CN1CC[C@H](C(C)(C)C)CCC1=O	1.3	0.0%	0.1%	5.4%	?	-3.7%
COc1cccc(CSc2nc3n(n2)C(c2ccccc2C)C(C(=O)Nc2ccccc2OC)=C(C)N3)c1 (configuration not stated)	-4.9	1.0%	?	nt	-27.5%	nt
CCOC(=O)c1c2c(n(Cc3ccccc3)c1C)C(=O)C(=O)c1ccccc1-2	29.3	5.01µM*	0.8%	nt	?	-22.4%
C=CCNC(=O)c1c2c(nc3ccccc13)-c1ccccc1CC2	-1.3	1.0%	31.6µM*	-10.5%	?	-0.2%
COc1ccccc1C(=O)Nc1ccc(Cc2ccncc2)cc1	-5.1	-10.2%	1.0%	-0.4%	10.9%	-5.6%
Cc1c(O)ccc(/C=N/Nc2ncccc2[N+](=O)[O-])c1O	-5.0	9.7%	-0.7%	-1.5%	-16.7%	-11.7%
COc1ccc(OCc2ccc(-c3nc(C#N)c(N4CCC(C(N)=O)CC4)o3)o2)cc1	3.4	-2.3%	35.5µM*	nt	18.9%	nt
